# According to PubChem BioAssay AID2283302 (EPA ToxCast):
# Results filed as inconclusive are left out. Calls of active or inactive are those of the source. How the source made its calls: active means hit-call score of the fitted dose curve at least 0.9, where 1 is the maximum; inconclusive means response in the unintended direction; inactive means score below 0.9.
# Target: rat Gamma-HydroxyButyrate Receptor (GHB), Tspan17 (gene 306771) (UniProt Q4V8E0)
# Test: NVS_GPCR_rGHB: NovaScreen (NVS) G Protein-Coupled Receptor Assay for rat Gamma-HydroxyButyrate Receptor (GHB)
# Method: NVS_GPCR_rGHB is a biochemical, single-readout assay that uses extracted gene-proteins from Rat forebrain in a tissue-based cell-free assay. Measurements were taken 1 hour after chemical dosing in a 48-well plate.NVS_GPCR_rGHB is one of one assay component(s) measured or calculated from the NVS_GPCR_rGHB assay. It is designed to make measurements of radioligand binding, a form of binding reporter, as detected with scintillation counting signals by Filter-based radiodetection technology.Data from the assay component NVS_GPCR_rGHB was analyzed into 1 assay endpoint. This assay endpoint, NVS_GPCR_rGHB, was analyzed in the positive analysis fitting direction relative to DMSO as the negative control and baseline of activity. Using a type of binding reporter, loss-of-signal activity can be used to understand changes in the binding as they relate to the gene Tspan17. Furthermore, this assay endpoint can be referred to as a primary readout, because the performed assay has only produced 1 assay endpoint. To generalize the intended target to other relatable targets, this assay endpoint is annotated to the gpcr intended target family, where the subfamily is metabotropic glutamate receptor.
# Binding assays used specific radioligands (tritiated, iodinated) with non-radioactive competitive displacement ligands in agonist or antagonist protocols (as indicated) and various reference compounds and inhibitors to titrate specific binding to receptors and transporters. Most enzyme assays (CYPs, kinases, phosphatases, proteases, HDACs) used recombinant protein and specific substrates (fluorescence mostly, some colorimetric and radioactive) and inhibitors, followed by a biochemical separation of substrate and product. All assays for the biochemical HTS were initially run in duplicate at a single concentration (10 uM for CYP450 assays and 25 uM for all others). Assay-chemical combinations meeting a pre-defined threshold (e.g., 30% inhibition and other criteria defined below) were then run in singleton concentration-response format with maximum concentration of 20 uM for CYPs and 50 uM for all others. Each assay was run with positive and negative controls, and concurrent controls on every plate. The follow-up (secondary) screen tested active chemical-pairs in concentration series, as well as a few additional assays not tested in the primary screen, some selected negative inactives, and several cases re-run in the concentration series for confirmatory purposes.
# Chain of rat Gamma-HydroxyButyrate Receptor (GHB), Tspan17 (gene 306771) (Q4V8E0 whole entry, looked up): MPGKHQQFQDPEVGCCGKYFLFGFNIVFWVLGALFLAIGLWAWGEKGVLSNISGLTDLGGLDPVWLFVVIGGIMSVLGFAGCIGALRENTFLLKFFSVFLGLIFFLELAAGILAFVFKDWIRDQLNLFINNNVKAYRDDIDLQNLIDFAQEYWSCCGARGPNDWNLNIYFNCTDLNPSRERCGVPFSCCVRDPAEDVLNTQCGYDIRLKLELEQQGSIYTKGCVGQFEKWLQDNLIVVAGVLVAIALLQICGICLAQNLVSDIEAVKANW
Structure (SMILES),AC50,outcome
Cc1cc(Cl)ccc1OCC(=O)O,25 µM (active),
CCOC(=O)CC(SP(=S)(OC)OC)C(=O)OCC (centres undefined),,inactive
COP(=S)(OC)Oc1nc(Cl)c(Cl)cc1Cl,,inactive
CC(C)Oc1cccc(NC(=O)c2ccccc2C(F)(F)F)c1,,inactive
CO[C@@H]1[C@H](OC(=O)NC(=O)CCl)CC[C@]2(CO2)[C@H]1[C@@]1(C)O[C@@H]1CC=C(C)C,,inactive
CCOP(=O)(OCC)Oc1nc(Cl)c(Cl)cc1Cl,,inactive
CC(C1CC1)C(O)(Cn1cncn1)c1ccc(Cl)cc1 (centres undefined),,inactive
Clc1nc(Cl)nc(Nc2ccccc2Cl)n1,18.6 µM (active),
N#CSCSC#N,19.5 µM (active),
